Screening results deposited in PubChem by National Center for Advancing Translational Sciences (NCATS).
D1 antag: blocks dopamine activation of the human D1 receptor; P21728; HEK293 TREx D1 cells, calcium flux, dopamine EC80; active compounds read low; activity change, negative = inhibition, % at 10 µM; actives 3.2% (n = 360,000); in the data active = activity change below about -30%; also: % is scaled to controls: 0 for no effect and ±100 for the full control effect
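Calcium flux readout: force-coupled, inducible Hek293 Trex D1 line, cells induced overnight at 30 C with tetracycline, dye-loaded 30–90 min at RT. Antagonism scored against EC80 dopamine challenge given 180 s after compound.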
D1 agonist: activates the human D1 dopamine receptor; P21728; AID 504660; actives 1% (n = 360,000); activation, % at 2 µM; HEK293 T-REx D1 cells, calcium flux, agonist mode; in the data active = activation above about 30%; also: 0% is about no effect
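Inducible HEK293 T-REx D1 cells, force-coupled to calcium signalling, were plated at 4000 cells/well with tetracycline and held overnight at 30 C. After no-wash calcium dye loading, compound-evoked calcium rise over 180 s flagged agonists.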
D1 potentiator: human D1 dopamine receptor positive modulation. HEK293 TREx D1 cells, calcium flux, dopamine EC20 potentiation. P21728. actives 0.036% (n = 360,000). AID 504651. potentiation, % at 10 µM; in the data active = potentiation above about 30%; also: 0% is about no effect
DRD3 antagonist: blocks the human D3 dopamine receptor. max response, negative = inhibition, %. actives 2.5% (n = 360,000). D3R cells, DiscoveRx beta-arrestin luminescence, antagonist mode; active compounds read low. AID 652054; in the data active = max response below about -50%; also: % is scaled to controls: 0 for no effect and ±100 for the full control effect
Target sequence (P35462 whole entry, looked up): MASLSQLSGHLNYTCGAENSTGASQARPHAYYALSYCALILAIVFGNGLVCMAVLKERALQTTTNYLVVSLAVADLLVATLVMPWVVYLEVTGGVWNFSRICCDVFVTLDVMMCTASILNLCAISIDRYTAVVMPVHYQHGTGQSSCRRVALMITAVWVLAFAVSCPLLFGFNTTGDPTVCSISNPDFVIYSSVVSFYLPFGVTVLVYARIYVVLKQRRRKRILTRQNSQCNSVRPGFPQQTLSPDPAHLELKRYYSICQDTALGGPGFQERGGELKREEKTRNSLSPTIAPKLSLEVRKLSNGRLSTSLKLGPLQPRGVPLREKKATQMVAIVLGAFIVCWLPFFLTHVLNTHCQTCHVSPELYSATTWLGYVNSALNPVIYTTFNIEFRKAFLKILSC
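Cells plated overnight at 1500 cells/well, then exposed to library compounds with dopamine controls for 90 minutes at 37 degrees C. DiscoveRx reagent added for 30–60 minutes at room temperature; luminescence read, quantitative HTS format.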
D3 ag: activates the human D3 dopamine receptor | P35462 | D3R DiscoveRx beta-arrestin cells, luminescence, 90 min | max activation, % | actives 0.58% (n = 410,000) | AID 652048; in the data active = max activation above about 30%; also: 0% is about no effect
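Cells at 1500/well, incubated overnight, then treated with pinned compounds (dopamine as control) for 90 min at 37 degrees C. DiscoveRx reagent added for 30 - 60 minutes at room temperature; luminescence read.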
* = called active by the depositor; nt = no result shown. An excerpt weighted towards active compounds, which were near 6.1% of everything screened.

SMILES	D1 antag	D1 agonist	D1 potentiator	DRD3 antagonist	D3 ag
OCCCNc1nc(-c2ccc(Cl)cc2)nnc1-c1ccc(Br)cc1	-40.1*	3.5	-11.7	-3.0	-3.1
CCc1nc2c(OCCC3CCCCC3)cccn2c1N(C)C(=O)c1cccs1	nt	nt	nt	-100.6*	-19.5
O=C(CCN1C(=O)S/C(=C/c2ccccc2)C1=O)Nc1ccc(C(=O)O)c(O)c1	22.0	55.4*	18.0	2.9	-8.8
CN(C)CCOc1ccc(C(C)(C)c2ccccc2)cc1	-8.8	2.3	-0.8	-0.4	5.4
COc1ccc(NC(=O)CCn2nc(-c3ccccc3OC)c3c(C)cc(C)nc32)cc1	-5.6	0.9	-3.5	nt	-9.7
CN(C)C(CNc1ncnc2sc3c(c12)CCCCC3)c1ccco1 (stereo unspecified)	-4.8	3.7	-0.5	-29.0	-13.9
COc1ccc(C(=O)C2CCCN(Cc3c(F)ccc(F)c3F)C2)c(OC)c1 (stereo unspecified)	14.3	0.8	-8.1	-21.3	-18.5
O=C1CC(=C(c2ccccc2)c2ccccc2)C(=O)N1CCCCN1CCN(c2ccccc2)CC1	-56.8*	0.8	-10.8	-28.4	11.3
O=C(NCCc1ccccc1)c1ccc2c(c1)N(Cc1ccc(Cl)cc1)C(=O)c1ccccc1S2(=O)=O	2.4	10.2	-1.1	nt	2.0
CCN(CC)CC(=O)NCC1(c2ccccc2)CCCC1	-18.0	0.2	1.2	-7.8	-4.3
Cc1ccc(S(=O)(=O)NCc2ccc(C(=O)NCCCN3CCC(Cc4ccccc4)CC3)cc2)cc1	-82.8*	29.9	-14.7	3.0	-16.8
C[C@@]12CCC3[C@@](CCC4[C@@]3(C)CCC[C@@]4(C)C(=O)N3CCOCC3)(CC1=O)C2 (stereo partly specified)	nt	nt	nt	5.1	31.4*
Cc1ccccc1C(=O)Nc1cccc(-c2cn3cccnc3n2)c1	-13.6	0.6	-1.4	nt	-17.3
CCC(=O)Nc1ccccc1-c1nc2ccccc2n(C(C)C(=O)Nc2cccc(Cl)c2C)c1=O (stereo unspecified)	-3.8	1.2	3.8	nt	-3.7
CCC(C(=O)Nc1ccc(F)cc1F)n1nc(-c2ccccc2)c2c(c1=O)CCCC2 (stereo unspecified)	12.6	2.6	-0.6	nt	0.1
COc1cc(NCCCCCCCN)c2ncccc2c1	8.1	19.3	-6.7	-20.4	-2.5
CCCC(C)c1oc(=O)cc(O)c1C (stereo unspecified)	nt	nt	nt	-2.9	60.4*
COc1ccc(Cl)cc1NC(=O)Cn1nnc2sc(-c3ccccc3)cc2c1=O	-11.9	0.2	-0.7	nt	-3.9
Cc1ccccc1NC(=S)NC1CCN(Cc2ccccc2)CC1	-19.4	3.1	-4.0	-50.5*	-29.2
COc1ccc(NC(=O)CN2C(=O)COc3ccc(S(=O)(=O)N4CCCCC4)cc32)cc1Cl	-5.7	1.7	-3.4	nt	-2.1
COc1cc([N+](=O)[O-])cc(/C=N/NC(=O)c2ccc(NC(=O)c3ccc(C)cc3)cc2)c1O	0.3	3.9	-5.3	0.9	5.7
CCn1c(SCC(=O)N2CCCc3ccccc32)nnc1-c1cccs1	-3.8	4.7	-3.5	-68.0*	5.0
COc1cccc(CNC(=O)c2nn(-c3ccc(C)cc3)c(=O)c3c2c2ccccc2n3C)c1	-29.5	2.1	-2.1	nt	6.1
CCOc1ccc(-c2c(C)nn3c(-c4ccccc4)c(C(=O)NCCOC)cnc23)cc1OCC	7.1	-0.3	3.4	nt	-16.1
COc1ccc(CNC(=O)c2[nH]c(C(F)(F)F)nc2-c2ccccc2)cc1OC	nt	nt	nt	-57.6*	-8.5
Cc1cccc(NC(=S)NNc2ncc(C(F)(F)F)cc2Cl)c1	-25.6	7.2	0.5	-63.7*	-15.0
CCCN(CCC)CC(O)Cn1cc(/C=C/C(=O)c2ccc(C)cc2)c2ccccc21 (stereo unspecified)	-42.3*	133.5*	2.5	nt	-10.4
CCn1cc(/C=C/c2cc[n+](C)cc2)c2ccccc21	-9.2	69.1*	-6.9	-2.7	-7.7
COc1cccc(NC(=O)CSc2nc(=O)[nH]c3c2CCCC3)c1	nt	-1.0	0.2	nt	3.0
